From ChEMBL document CHEMBL3988442, “University of Dundee, Small-Polar-MMV Screening Library” (2021)
For some assays here: Measured potencies and affinities stand elsewhere.

Legend:
Design in all cases: scale not given: direction of the effect not stated beside the values
[1] = target: Protein translocase subunit SecA (Escherichia coli (strain K12)) (UniProt P10408); assay: Assay to Identify E. coli SecA ATPase Inhibitors; format: functional; conditions: 30 µM
[2] = target: T1, Ubiquitin-activating enzyme e1, putative (Leishmania donovani (strain BPK282A1)) (UniProt E9BSI1); assay: Leishmania donovani Ubiquitin Activating Enzyme (LdE1); format: functional; conditions: 30 µM
T1 sequence (whole entry): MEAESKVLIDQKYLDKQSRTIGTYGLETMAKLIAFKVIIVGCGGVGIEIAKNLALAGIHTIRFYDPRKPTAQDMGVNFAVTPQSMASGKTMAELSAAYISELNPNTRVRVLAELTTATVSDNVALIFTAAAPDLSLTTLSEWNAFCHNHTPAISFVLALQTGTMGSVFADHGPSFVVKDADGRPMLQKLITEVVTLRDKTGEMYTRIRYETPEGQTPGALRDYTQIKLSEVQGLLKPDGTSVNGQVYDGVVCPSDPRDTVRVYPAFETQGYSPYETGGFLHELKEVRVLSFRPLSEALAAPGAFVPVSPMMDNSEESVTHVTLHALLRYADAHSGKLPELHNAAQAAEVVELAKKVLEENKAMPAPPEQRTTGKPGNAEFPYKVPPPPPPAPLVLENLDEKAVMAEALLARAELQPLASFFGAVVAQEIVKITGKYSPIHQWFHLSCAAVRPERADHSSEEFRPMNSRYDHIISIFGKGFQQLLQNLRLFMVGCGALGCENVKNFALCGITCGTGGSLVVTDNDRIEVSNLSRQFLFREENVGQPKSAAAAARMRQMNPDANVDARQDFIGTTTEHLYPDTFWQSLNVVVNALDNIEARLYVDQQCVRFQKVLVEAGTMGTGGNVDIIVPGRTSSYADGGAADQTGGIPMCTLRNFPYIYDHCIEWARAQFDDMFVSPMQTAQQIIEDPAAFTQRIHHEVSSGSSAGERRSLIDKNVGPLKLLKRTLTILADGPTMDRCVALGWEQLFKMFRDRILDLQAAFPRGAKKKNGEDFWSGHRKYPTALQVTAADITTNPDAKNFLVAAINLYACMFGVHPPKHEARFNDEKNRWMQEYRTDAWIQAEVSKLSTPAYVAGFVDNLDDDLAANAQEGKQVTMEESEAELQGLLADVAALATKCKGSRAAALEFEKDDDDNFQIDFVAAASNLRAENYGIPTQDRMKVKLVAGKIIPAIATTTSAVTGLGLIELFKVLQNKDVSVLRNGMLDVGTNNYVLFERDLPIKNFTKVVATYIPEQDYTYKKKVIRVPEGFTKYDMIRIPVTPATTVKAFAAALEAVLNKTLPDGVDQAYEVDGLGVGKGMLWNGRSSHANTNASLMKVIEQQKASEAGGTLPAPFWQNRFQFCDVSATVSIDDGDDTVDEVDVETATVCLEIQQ

[3] = target: Sialic acid-binding Ig-like lectin 9 (Homo sapiens) (UniProt Q9Y336); assay: Hs-Siglec9 ALPHAscreen SOP 20170721; conditions: 10 µM
Trypanosoma cruzi = assay: Trypanosoma cruzi phosphomannomutase and mannose-1-phosphate guanylyltransferase assay; format: functional; conditions: 10 µM
[4] = target: T2, Arginase-2, mitochondrial (Homo sapiens) (UniProt P78540); assay: in vitro enzyme assay to detect the production of urea directly proportional to the activity of Arginase II; format: functional; conditions: 33.3 µM; note: in the data most compounds retested in dose-response had high values
T2 sequence (whole entry): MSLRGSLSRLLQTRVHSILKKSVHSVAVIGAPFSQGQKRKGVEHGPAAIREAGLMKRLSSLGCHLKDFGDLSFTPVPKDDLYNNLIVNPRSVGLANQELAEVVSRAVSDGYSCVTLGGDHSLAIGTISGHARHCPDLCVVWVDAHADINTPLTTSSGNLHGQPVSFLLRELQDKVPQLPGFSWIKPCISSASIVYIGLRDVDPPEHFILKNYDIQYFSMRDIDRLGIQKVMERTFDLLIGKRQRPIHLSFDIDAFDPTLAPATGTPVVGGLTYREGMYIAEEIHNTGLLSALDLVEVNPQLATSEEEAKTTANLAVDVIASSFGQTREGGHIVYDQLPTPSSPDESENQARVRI

[5] = target: T3, Proteasome subunit beta (Trypanosoma cruzi) (UniProt O96673); assay: Trypanosoma cruzi proteasome chymotrypsin-like activity (TcProtChymo) assay.; note: in the data most compounds retested in dose-response had high values; format: functional; conditions: 9.37 µM
T3 sequence (whole entry): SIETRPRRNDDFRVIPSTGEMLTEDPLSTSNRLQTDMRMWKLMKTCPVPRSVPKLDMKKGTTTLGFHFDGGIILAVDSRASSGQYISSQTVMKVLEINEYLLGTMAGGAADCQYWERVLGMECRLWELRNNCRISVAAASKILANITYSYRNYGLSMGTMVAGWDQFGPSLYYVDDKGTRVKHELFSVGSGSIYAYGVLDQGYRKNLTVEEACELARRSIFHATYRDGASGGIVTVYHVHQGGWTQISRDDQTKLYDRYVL

Homo sapiens = species on record: Homo sapiens; assay: To identify inhibition of the IFN signalling (Jak-Stat) pathway via expression of an eGFP reporter gene under the control of an IFN-stimulated response element (ISRE) containing MxA promoter.; format: functional; conditions: 30 µM
[6] = target: T4, Tyrosyl-tRNA synthetase, putative (Trypanosoma cruzi (strain CL Brener)) (UniProt Q4DSP6); assay: Trypanosoma cruzi tyrosyl tRNA synthetase (TcYRS) _High Tyrosine SOP; format: functional; conditions: 30 µM; note: in the data most compounds retested in dose-response had high values
T4 sequence (whole entry): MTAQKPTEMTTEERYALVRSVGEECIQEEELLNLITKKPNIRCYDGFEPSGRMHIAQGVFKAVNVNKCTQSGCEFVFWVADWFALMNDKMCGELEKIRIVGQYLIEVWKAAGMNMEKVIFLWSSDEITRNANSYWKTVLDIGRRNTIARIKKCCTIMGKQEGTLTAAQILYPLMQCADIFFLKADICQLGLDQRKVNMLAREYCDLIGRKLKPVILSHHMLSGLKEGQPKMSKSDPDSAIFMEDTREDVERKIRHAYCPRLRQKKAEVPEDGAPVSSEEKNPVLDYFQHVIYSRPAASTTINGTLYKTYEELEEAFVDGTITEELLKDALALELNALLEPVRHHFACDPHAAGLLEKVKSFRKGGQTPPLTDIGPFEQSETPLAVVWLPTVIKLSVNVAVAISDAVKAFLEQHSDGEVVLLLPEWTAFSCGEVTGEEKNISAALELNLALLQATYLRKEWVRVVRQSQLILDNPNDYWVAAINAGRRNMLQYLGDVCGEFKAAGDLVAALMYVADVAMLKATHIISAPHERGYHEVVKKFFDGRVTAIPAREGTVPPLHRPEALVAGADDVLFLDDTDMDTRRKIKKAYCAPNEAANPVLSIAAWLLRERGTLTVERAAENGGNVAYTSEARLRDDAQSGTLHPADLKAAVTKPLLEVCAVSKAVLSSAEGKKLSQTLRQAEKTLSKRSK

[7] = target: T4, Tyrosyl-tRNA synthetase, putative (Trypanosoma cruzi (strain CL Brener)); assay: Trypanosoma cruzi tyrosyl tRNA synthetase (TcYRS) SOP; format: functional; conditions: 30 µM
[8] = target: Chromo domain-containing protein 1 (Saccharomyces cerevisiae (strain ATCC 204508 / S288c) (Baker's yeast)) (UniProt P32657); assay: ScCHD-1 Enzyme Inhibition Assay; format: functional; conditions: 30 µM; note: in the data most compounds retested in dose-response had high values
Sequence of Chromo domain-containing protein 1 (Saccharomyces cerevisiae (strain ATCC 204508 / S288c) (Baker's yeast)) (P32657 whole entry, the tested form may be a part): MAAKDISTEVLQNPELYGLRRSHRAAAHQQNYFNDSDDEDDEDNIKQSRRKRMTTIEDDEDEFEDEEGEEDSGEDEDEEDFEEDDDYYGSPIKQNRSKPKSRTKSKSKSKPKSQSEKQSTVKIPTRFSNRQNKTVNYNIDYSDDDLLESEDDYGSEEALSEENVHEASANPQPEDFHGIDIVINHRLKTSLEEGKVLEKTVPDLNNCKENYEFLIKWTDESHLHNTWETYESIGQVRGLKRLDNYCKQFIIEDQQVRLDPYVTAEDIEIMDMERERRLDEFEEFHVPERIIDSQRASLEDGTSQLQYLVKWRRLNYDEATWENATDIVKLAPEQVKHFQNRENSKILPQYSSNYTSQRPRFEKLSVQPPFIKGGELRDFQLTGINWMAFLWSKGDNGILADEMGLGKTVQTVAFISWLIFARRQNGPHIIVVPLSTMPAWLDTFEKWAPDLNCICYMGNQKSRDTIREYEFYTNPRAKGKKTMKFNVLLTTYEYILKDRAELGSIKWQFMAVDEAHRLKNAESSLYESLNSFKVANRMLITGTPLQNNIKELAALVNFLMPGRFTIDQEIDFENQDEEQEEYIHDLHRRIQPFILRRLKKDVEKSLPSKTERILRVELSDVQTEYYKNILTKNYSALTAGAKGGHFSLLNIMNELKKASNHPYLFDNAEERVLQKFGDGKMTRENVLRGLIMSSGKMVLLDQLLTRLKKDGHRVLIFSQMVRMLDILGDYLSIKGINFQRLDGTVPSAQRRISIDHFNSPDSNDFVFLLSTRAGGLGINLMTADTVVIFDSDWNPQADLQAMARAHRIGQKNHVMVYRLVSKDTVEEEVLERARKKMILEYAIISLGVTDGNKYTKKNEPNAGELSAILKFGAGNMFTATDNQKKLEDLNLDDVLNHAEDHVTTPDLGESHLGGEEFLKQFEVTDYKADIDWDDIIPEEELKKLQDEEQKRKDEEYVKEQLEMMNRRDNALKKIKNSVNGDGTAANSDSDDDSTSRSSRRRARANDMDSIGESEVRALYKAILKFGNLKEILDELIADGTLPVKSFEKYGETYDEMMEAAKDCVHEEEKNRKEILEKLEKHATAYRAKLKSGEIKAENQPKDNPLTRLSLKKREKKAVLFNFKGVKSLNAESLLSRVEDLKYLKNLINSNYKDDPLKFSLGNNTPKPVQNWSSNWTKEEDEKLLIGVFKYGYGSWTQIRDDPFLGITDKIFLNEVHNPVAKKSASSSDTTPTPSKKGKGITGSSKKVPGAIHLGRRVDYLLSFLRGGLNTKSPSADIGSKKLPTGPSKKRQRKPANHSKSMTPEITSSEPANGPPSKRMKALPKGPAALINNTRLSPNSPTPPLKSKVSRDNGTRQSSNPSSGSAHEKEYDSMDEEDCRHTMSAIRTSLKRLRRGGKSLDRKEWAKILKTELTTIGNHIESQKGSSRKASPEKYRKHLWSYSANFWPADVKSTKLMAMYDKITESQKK

Sequence of Sialic acid-binding Ig-like lectin 9 (Homo sapiens) (Q9Y336 whole entry): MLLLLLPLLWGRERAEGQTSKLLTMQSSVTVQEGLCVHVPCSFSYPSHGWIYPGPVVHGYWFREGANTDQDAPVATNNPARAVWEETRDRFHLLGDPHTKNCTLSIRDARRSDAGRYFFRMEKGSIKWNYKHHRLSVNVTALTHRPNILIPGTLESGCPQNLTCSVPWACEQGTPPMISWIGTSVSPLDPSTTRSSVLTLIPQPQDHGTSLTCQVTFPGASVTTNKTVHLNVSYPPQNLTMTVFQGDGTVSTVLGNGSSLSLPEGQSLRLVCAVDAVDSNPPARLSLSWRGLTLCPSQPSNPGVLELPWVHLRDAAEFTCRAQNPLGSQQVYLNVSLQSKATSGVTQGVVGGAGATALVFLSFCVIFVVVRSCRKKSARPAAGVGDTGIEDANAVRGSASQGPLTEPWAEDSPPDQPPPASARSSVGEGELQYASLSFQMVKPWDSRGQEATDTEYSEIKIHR
Sequence of Protein translocase subunit SecA (Escherichia coli (strain K12)) (P10408 whole entry): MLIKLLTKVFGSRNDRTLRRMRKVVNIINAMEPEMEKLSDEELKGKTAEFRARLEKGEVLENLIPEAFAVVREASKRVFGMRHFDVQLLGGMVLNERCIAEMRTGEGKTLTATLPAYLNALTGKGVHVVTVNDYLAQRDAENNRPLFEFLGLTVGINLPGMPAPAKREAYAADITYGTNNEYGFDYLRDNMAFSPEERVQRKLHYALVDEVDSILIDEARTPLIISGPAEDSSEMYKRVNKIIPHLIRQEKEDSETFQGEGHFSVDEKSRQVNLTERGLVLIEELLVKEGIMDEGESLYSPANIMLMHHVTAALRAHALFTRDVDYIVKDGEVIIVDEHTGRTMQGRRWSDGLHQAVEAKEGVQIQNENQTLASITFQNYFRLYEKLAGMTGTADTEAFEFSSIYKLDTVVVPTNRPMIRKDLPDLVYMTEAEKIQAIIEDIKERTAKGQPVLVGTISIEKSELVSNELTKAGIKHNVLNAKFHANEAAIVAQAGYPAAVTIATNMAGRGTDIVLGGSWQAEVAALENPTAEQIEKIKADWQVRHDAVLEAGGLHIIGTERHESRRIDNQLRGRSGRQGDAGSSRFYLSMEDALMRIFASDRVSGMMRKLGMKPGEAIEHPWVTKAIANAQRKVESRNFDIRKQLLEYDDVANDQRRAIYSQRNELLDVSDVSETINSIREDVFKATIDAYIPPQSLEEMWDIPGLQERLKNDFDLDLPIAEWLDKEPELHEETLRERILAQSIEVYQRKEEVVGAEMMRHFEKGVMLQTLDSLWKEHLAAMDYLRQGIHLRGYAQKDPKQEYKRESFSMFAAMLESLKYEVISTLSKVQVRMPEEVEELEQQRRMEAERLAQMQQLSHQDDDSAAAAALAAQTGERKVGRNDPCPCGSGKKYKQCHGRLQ

Structure (SMILES) | Percent Effect [1] [%] | Percent Effect [2] [%] | Percent Effect [3] [%] | Percent Effect (Trypanosoma cruzi) [%] | Percent Effect [4] [%] | Percent Effect [5] [%] | Percent Effect (Homo sapiens) [%] | Percent Effect [6] [%] | Percent Effect [7] [%] | Percent Effect [8] [%]
CC(Cn1cccn1)NC(=O)NCc1ccccn1 (stereo not given) | -2.65 | 8 | -5.88 | -5.22 | 1.33 | 7.04 | 13.9 | 1.58 | 10.3 | -11
c1cnnc(N2CCCC2CNCc2ccsc2)c1 (stereo not given) | -2.09 | -5.13 | -6.52 | 10.1 | 4.1 | -8.45 | 15.3 | -0.478 | 6.02 | -2.21
Clc1ccccc1-c1nc(CNC2CCc3ncnn3C2)cs1 (stereo not given) | -0.994 | -12.8 | -3.7 | 4.6 | 0.41 | -0.427 | -12 | 2.39 | 1.21 | 6.45
O=C(NCCCNc1ccccc1)c1scnc1Cl | -4.57 | 13.3 | -2.42 | -3.61 | 0.444 | 8.06 | 24.4 | 3.68 | 12.8 | -10.6
CN1CC(c2ccccc2)CC12CCN(C(=O)c1cncc(Cl)c1)CC2 (stereo not given) | -4.25 | 5.41 | 3.4 | -0.679 | 0.35 | 12.3 | 12.2 | 7.98 | 14.6 | -5.7
Fc1cccc(-c2nc(CN3CCn4c(nnc4C4CC4)C3)co2)c1 | 2.37 | 0 | -4.75 | -5.42 | 1.33 | 8.4 | 19 | 0.526 | 7.69 | -19
CCNC(=O)[C@@H]1C[C@@H](NC(=O)Cc2ccncc2)CN1Cc1ccsc1 | -12.1 | 2.7 | 3.71 | -4.56 | -0.35 | 11.6 | -2.37 | 4.79 | 2.44 | 5.29
COC(=O)NCc1cc2n(n1)CCCN(C(C)=O)C2 | -9.99 | 5.41 | -0.0271 | -3.98 | -2.45 | 7.19 | -0.185 | 4.79 | 12.2 | -3.29
O=C(Cn1c(=O)nc2n1C(=O)N(c1ccccc1)C2)Nc1ccccc1 | -6.94 | 16.2 | 9.15 | 2.23 | 24.8 | 23.6 | 5.58 | 6.92 | 14.6 | 75.6
Cc1nc(CN(C)C2CCN(Cc3ccc4ccccc4n3)C2)no1 (stereo not given) | 0.184 | -5.2 | -6.12 | 7.28 | -9.22 | 20.4 | 10.1 | 21.6 | 30.6 | -10.1
Cc1nccn1-c1cccc(C2CCCN2S(=O)(=O)c2cn(C)cn2)n1 (stereo not given) | -6.36 | 1.33 | -0.612 | -3.94 | -0.885 | -0.493 | 22.4 | 0 | -2.5 | -23.4
Cc1cccc(CN2CCC3(CCN(c4ccccn4)C3)C2=O)c1 (stereo not given) | -2.21 | 16.9 | 0.691 | 3 | -0.913 | 14 | 11.4 | 10.6 | 12.5 | -5.26
CNc1nc2c(s1)C(=O)CN(C(=O)NCc1ccccc1)C2 | -2.61 | 8 | -5.95 | -8.84 | 5.32 | 9.41 | 15.2 | 1.58 | 2.56 | -6.84
COc1ccc(C[C@H]2CN(C(=O)c3ccncc3)CC[C@@H]2OC)cc1 | -3.87 | 11.7 | 0.155 | -6.57 | -11.4 | 6.61 | 11.4 | -2.9 | -2.5 | -10.3
COCCN1CCN(Cc2ccc(F)c(C)c2)[C@H]2CS(=O)(=O)C[C@H]21 | -6.45 | 10.8 | 28.9 | 12.3 | 10.8 | 5.48 | -1.07 | 7.98 | 17.1 | -4.27
CCn1ccnc1CN1CCCN(C(=O)c2cc(Cl)c[nH]2)CC1 | -1.59 | 12.8 | 9.67 | 7.98 | 8.61 | 1.79 | 10.2 | 3.35 | 22.9 | -8.12
CCc1cc(O)nc(C2CCCN2C(=O)c2cc(C)no2)n1 (stereo not given) | -0.0921 | 17.3 | -12.2 | -2.76 | -2.65 | 11.3 | 20.5 | -2.12 | 5 | -14.2
Cc1ccc(SCC2CNc3nc4ccccc4c(=O)n32)c(C)c1 (stereo not given) | 0.606 | 22.1 | 23.4 | 0.375 | 5.94 | 12.4 | 29.8 | 6.76 | -2.5 | -2.7
CCCC(C)C(=O)N1CCC(n2cccc2C(=O)OC)CC1 (stereo not given) | -6.33 | 10.4 | 13.2 | -1.12 | 1.43 | 2.46 | 31 | 2.94 | 9.41 | 6.48
CNC(=O)[C@@H]1C[C@H]2CN(Cc3ccco3)C[C@H]2N1C | -3.02 | -27.3 | -0.86 | -3.19 | 4.11 | 16.7 | -13.8 | 9.66 | 12.5 | -2.19
CS(=O)(=O)NCC1CCCN(C(=O)COCc2ccccc2)C1 (stereo not given) | -1.97 | 15.4 | -3.29 | 4.41 | 6.56 | 1.96 | 17.6 | 0.478 | 20.5 | -5.38
Cc1cc(C)n2cc(CN3CCCC3Cn3nc(C)nc3C)nc2n1 (stereo not given) | -6.31 | -2.67 | 2.66 | 3.41 | 3.1 | 10.6 | 1.56 | 16.3 | 15.4 | -6.76
COc1cc(C)nc(N2CCN(C(=O)COCC(F)(F)F)CC2)n1 | -3.6 | 7.69 | -1.63 | -1.22 | 1.64 | 3.16 | 22.4 | 4.31 | 8.43 | -3.52
